In PubChem BioAssay AID1546 (The Scripps Research Institute Molecular Screening Center, 2009) one finds activation data, which are given here for two compounds.

This is one part of the list. Values without a mark were called inactive. No stated cut-off is given here; in the data, active means activation above about 45%; inactive means the rest.

The assay concerns the target Neuropeptide Y receptor type 1 (Homo sapiens) (UniProt P25929). As to the kind of experiment: NPY-Y1 potentiators or agonists, confirmation, cell-based (AID 1546).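 Further: cells challenged with NPY at its EC10 plus isoproterenol stimulus.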 The conditions noted are these: cell-based NPY-Y1 potentiator/agonist assay; at 3.6 µM; stronger effect = higher value.

Sequence of Neuropeptide Y receptor type 1 (Homo sapiens) (P25929 whole entry, looked up): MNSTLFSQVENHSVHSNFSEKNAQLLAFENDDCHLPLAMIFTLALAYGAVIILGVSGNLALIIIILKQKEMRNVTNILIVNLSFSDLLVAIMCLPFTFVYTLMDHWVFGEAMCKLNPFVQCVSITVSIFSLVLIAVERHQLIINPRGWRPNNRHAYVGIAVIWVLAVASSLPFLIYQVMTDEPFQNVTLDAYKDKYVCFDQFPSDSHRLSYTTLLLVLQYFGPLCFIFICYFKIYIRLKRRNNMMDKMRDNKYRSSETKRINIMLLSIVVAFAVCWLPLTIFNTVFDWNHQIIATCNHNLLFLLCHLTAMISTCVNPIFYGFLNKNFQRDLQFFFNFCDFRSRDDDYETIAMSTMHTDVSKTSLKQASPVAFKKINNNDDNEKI

In the case of `Cc1nn(Cc2ccccc2Cl)c(Cl)c1C(=O)OC(C(=O)NC(N)=O)C(C)C` (configuration not stated), the activation is 43.3%.
The same measure for `CSC1=NP(=S)(SC)N(C)c2nc3n(c21)CCC3` (configuration not stated): 13.8%.
